# Measured values taken from PubChem BioAssay (Tox21).
# A number with no mark means an inactive call. Results filed as inconclusive are left out. Where a call stands in place of a potency, no number is given. Calls of active or inactive are those of the source. Unless noted, the call rests on the fitted dose curve; in most records, active means well fitted curve in the direction sought with a large enough effect in the repeat runs; inconclusive means weak or mixed curves; inactive means no such curve, though single readings can be large; an effect the other way counts as inactive or inconclusive.
# Columns and labels:
# [1] = target: Progesterone receptor (Homo sapiens) (UniProt P06401); assay: qHTS assay to identify small molecule agonists of the progesterone receptor (PR) signaling pathway (AID 1346784; calls by dose curve; further: nearly all actives have a fitted effect of over 30% in size); conditions: PR-UAS-bla HEK293T, beta-lactamase FRET ratio, 16 h; series mostly up to 92.4 µM
# Chain of Progesterone receptor (Homo sapiens) (P06401 whole entry, looked up): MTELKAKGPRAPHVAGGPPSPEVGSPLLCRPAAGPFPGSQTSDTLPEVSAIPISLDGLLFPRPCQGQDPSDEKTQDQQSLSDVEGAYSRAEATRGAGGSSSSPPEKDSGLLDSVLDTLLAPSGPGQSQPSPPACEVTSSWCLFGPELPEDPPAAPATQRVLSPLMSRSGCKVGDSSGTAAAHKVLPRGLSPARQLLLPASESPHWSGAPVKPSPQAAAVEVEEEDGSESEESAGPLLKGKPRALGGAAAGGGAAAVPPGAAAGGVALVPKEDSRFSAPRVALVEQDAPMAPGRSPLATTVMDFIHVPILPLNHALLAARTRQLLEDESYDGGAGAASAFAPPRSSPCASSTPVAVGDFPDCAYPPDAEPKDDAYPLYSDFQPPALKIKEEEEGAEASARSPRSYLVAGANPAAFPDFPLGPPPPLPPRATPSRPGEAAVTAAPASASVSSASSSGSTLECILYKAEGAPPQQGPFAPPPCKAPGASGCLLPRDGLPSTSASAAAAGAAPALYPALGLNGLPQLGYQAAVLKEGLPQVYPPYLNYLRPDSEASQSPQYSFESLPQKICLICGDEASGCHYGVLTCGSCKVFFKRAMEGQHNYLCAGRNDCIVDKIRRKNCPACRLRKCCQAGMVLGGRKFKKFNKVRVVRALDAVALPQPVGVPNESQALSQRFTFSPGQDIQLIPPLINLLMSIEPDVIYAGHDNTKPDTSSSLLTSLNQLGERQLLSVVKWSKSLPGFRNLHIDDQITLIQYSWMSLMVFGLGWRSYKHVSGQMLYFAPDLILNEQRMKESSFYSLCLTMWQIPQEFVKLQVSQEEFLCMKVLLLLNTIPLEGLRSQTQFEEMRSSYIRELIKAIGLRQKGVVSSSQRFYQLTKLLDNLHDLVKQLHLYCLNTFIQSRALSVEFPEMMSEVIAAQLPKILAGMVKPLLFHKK
# In short: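 Cells (PR-UAS-bla HEK 293T, GripTite) were plated in assay medium containing 2% charcoal-stripped FBS and incubated 6 hr. Test compounds in DMSO were added for 16 hr at 37C. FRET substrate was then loaded for 2 hr at room temperature before fluorescence reading.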
# [2] = target: Progesterone receptor (Homo sapiens) (UniProt P06401); assay: qHTS assay to identify small molecule antagonists of the progesterone receptor (PR) signaling pathway (AID 1346795; active means well fitted inhibition curve with a large enough effect in the signal ratio in the repeat runs, not every such curve was filed as active; the % refers to the signal ratio; further: potency means the concentration at half of the fitted maximal effect); conditions: PR-UAS-bla HEK293T, beta-lactamase FRET ratio, 16 h; series mostly up to 92.4 µM
# In short: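 Antagonist mode: compounds tested against 1 nM (final) promegestone stimulation in HEK293T cells expressing PR-UAS-bla reporter, 16 hr at 37C, 5% CO2; beta-lactamase activity detected via B/G FRET substrate after 2 hr at room temperature.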
# [3] = qHTS assay to identify small molecule antagonists of the progesterone receptor (PR) signaling pathway - cell viability counter screen (AID 1346798); conditions: PR-UAS-bla HEK293T viability, CellTiter-Glo luminescence, 16 h; series mostly up to 92.4 µM; further: nearly all actives have a fitted effect of over 50% in size; further: potency means the concentration at half of the fitted maximal effect
# In short: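 Counter screen for cytotoxicity: viability of PR-UAS-bla HEK293T cells was measured with CellTiter-Glo luminescence following 16 hr compound exposure in the presence of R5020.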
# [4] = qHTS assay to identify small molecule agonists of the progesterone receptor (PR) signaling pathway - cell viability counter screen (AID 1346799; calls by dose curve; further: nearly all actives have a fitted effect of over 45% in size; further: potency means the concentration at half of the fitted maximal effect); conditions: PR-UAS-bla HEK293T viability, CellTiter-Glo luminescence, 16 h; series mostly up to 92.4 µM
# In short: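 Cells (PR-UAS-bla HEK293T) are plated at 3,000/well in 2% charcoal-stripped FBS medium, rested 6 hr, dosed and incubated 16 hr at 37C. CellTiter-Glo is then added and luminescence measured after 30 min at room temperature.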
# [5] = qHTS assay to identify small molecule agonists of the TGF-beta/Smad signaling pathway - cell viability counter screen (AID 1346829); conditions: SBE-bla HEK293T viability, CellTiter-Glo luminescence, 5 h; series mostly up to 76.8 µM; further: nearly all actives have a fitted effect of over 45% in size; further: potency means the concentration at half of the fitted maximal effect
# In short: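 Luminescence from CellTiter-Glo, read after a 30 min room-temperature incubation, gives cell viability of SBE-bla HEK 293T cells treated 5 hr with compounds at 37 C.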
# [6] = qHTS assay to identify small molecule agonists of the TGF-beta/Smad signaling pathway (AID 1346859; active means well fitted activation curve with a large enough effect in the signal ratio in the repeat runs, not every such curve was filed as active; the % refers to the signal ratio); conditions: SBE-bla HEK293T, TGF-beta/Smad beta-lactamase reporter, 5 h; series mostly up to 76.8 µM
# In short: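 Reporter line: HEK 293T with stably integrated SBE-controlled beta-lactamase. Compound exposure lasts 5 hr at 37 C and 5% CO2; substrate loading follows for 2 hr at room temperature, with emission read at 460 and 530 nm.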
# [7] = target: Thyrotropin-releasing hormone receptor (Homo sapiens) (UniProt P34981); assay: qHTS assay to identify small molecule antagonists of the thyrotropin-releasing hormone receptor (TRHR) signaling pathway (AID 1346877; active means well fitted inhibition curve with a large enough effect in the repeat runs, not every such curve was filed as active; further: potency means the concentration at half of the fitted maximal effect); conditions: TRHR-HEK293, TRH-induced calcium fluorescence, antagonist mode; series mostly up to 51.3 µM
# Chain of Thyrotropin-releasing hormone receptor (Homo sapiens) (P34981 whole entry, looked up): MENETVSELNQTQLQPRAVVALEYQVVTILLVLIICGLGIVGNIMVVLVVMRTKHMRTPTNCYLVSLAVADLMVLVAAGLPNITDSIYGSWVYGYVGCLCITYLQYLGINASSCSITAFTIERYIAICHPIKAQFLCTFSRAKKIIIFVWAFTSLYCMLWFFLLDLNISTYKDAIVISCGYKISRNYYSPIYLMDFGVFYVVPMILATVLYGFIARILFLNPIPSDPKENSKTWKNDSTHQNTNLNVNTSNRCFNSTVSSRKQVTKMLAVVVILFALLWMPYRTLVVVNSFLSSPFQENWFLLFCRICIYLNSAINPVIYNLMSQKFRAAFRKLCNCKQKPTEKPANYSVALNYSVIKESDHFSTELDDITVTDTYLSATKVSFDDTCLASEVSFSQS
# In short: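 Screening used HEK293 cells engineered with TRHR, with a brief 5 min room-temperature compound exposure preceding addition of TRH to 1 nM. The read-out was kinetic calcium-dye fluorescence, concentration-response from 15 doses in triplicate.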
# [8] = target: Thyrotropin-releasing hormone receptor (Homo sapiens) (UniProt P34981); assay: qHTS assay to identify small molecule agonists of the thyrotropin-releasing hormone receptor (TRHR) signaling pathway (AID 1346891; calls by dose curve; further: potency means the concentration at half of the fitted maximal effect;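 on activation: HEK293 cells expressing TRHR with calcium dye readout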); conditions: TRHR-HEK293 calcium fluorescence, agonist mode; series mostly up to 57.6 µM
# In short: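 Cells: TRHR-Hek293, seeded and incubated 18 h. Dye loading: 2 h at 37 °C. Compound added from DMSO stock by pin tool. Read-out: kinetic calcium fluorescence over 3 min.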
# [9] = Human pregnane X receptor (PXR) small molecule agonists, qHTS cell viability counter screen (AID 1346977); conditions: PXR-Luc HepG2 viability, CellTiter-Fluor, 24 h; series mostly up to 92.4 µM; further: nearly all actives have a fitted effect of over 50% in size; further: potency means the concentration at half of the fitted maximal effect
# In short: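 Cytotoxicity counter screen run in the same wells as the PXR luciferase assay, using PXR-Luc HepG2 cells in charcoal-stripped serum medium. Viability: CellTiter-Fluor fluorescence after 24hr compound treatment.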
# [10] = Caspase-3/7 induction in HepG2 cells by small molecules, qHTS assay (AID 1346978); conditions: HepG2 caspase-3/7 activation, Caspase-Glo luminescence, 17 h; series mostly up to 92.4 µM; further: nearly all actives have a fitted effect of over 15% in size; further: potency means the concentration at half of the fitted maximal effect
# In short: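 Wild-type HepG2 cells (2,000/well) were settled 5 h at 37 C, 5% CO2, then exposed to compounds in DMSO for 17 h. Caspase-3/7 activity was read by luminescence 30 min after adding Caspase-Glo 3/7 reagent at room temperature.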
# [11] = Caspase-3/7 induction in CHO-K1 cells by small molecules, qHTS cell viability counter screen (AID 1346979); conditions: CellTiter-Fluor fluorescence, 17 h; series mostly up to 92.4 µM; further: nearly all actives have a fitted effect of over 35% in size; further: potency means the concentration at half of the fitted maximal effect
# In short: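 Cytotoxicity counter screen run in parallel with the caspase-3/7 assay: CHO-K1 cells, 16hr compound treatment at 37C, then CellTiter-Fluor for 1hr before fluorescence reading.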
# [12] = Caspase-3/7 induction in CHO-K1 cells by small molecules, qHTS assay (AID 1346980); conditions: CHO-K1 caspase-3/7 induction, Caspase-Glo luminescence, 17 h; series mostly up to 92.4 µM; further: nearly all actives have a fitted effect of over 15% in size; further: potency means the concentration at half of the fitted maximal effect
# In short: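 Wild-type cells were seeded at 1,500 per well and settled 5 hr at 37 C, 5% CO2, then exposed to DMSO-dissolved compounds for 17 hr. Caspase-Glo 3/7 reagent was added, and luminescence was read after 30min at room temperature.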
# [13] = Caspase-3/7 induction in HepG2 cells by small molecules, qHTS cell viability counter screen (AID 1346981); conditions: CellTiter-Fluor fluorescence, 17 h; series mostly up to 92.4 µM; further: nearly all actives have a fitted effect of over 30% in size; further: potency means the concentration at half of the fitted maximal effect
# In short: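 Multiplexed with the caspase-3/7 assay: HepG2 cells, 16 hr compound treatment, CellTiter-Fluor viability detection by fluorescence.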
# [14] = target: Nuclear receptor subfamily 1 group I member 2 (Homo sapiens) (UniProt O75469); assay: Human pregnane X receptor (PXR) small molecule agonists, qHTS assay (AID 1346982); conditions: PXR-Luc HepG2, CYP3A4 luciferase reporter, 24 h; series mostly up to 92.4 µM; further: nearly all actives have a fitted effect of over 35% in size; further: potency means the concentration at half of the fitted maximal effect
# Chain of Nuclear receptor subfamily 1 group I member 2 (Homo sapiens) (O75469 whole entry, looked up): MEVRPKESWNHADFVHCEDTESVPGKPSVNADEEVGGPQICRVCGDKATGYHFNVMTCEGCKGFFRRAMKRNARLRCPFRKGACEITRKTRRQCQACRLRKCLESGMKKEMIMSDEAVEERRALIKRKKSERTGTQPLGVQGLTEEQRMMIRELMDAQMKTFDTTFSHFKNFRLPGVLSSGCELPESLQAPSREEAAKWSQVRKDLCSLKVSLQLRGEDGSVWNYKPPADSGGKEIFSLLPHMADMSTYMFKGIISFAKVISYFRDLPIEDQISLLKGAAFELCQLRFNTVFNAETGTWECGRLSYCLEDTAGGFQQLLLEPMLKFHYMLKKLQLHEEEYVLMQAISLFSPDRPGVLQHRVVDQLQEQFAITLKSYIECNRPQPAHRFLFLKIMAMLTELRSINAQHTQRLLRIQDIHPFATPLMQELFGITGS
# In short: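 We seeded PXR-Luc HepG2 cells in assay medium containing 5% charcoal-stripped FBS, added compounds 5 hr later, incubated 24 hr, and read luminescence with ONE-Glo reagent.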
# [15] = target: Acetylcholinesterase (Homo sapiens) (UniProt P22303); assay: Acetylcholinesterase (AChE) small molecule antagonists: colormetric cell-based qHTS assay (AID 1347395; calls by dose curve; further: nearly all actives have a fitted effect of over 30% in size); conditions: SH-SY5Y cells AChE activity, colorimetric (Ellman); series mostly up to 115 µM
# Chain of Acetylcholinesterase (Homo sapiens) (P22303 whole entry, looked up): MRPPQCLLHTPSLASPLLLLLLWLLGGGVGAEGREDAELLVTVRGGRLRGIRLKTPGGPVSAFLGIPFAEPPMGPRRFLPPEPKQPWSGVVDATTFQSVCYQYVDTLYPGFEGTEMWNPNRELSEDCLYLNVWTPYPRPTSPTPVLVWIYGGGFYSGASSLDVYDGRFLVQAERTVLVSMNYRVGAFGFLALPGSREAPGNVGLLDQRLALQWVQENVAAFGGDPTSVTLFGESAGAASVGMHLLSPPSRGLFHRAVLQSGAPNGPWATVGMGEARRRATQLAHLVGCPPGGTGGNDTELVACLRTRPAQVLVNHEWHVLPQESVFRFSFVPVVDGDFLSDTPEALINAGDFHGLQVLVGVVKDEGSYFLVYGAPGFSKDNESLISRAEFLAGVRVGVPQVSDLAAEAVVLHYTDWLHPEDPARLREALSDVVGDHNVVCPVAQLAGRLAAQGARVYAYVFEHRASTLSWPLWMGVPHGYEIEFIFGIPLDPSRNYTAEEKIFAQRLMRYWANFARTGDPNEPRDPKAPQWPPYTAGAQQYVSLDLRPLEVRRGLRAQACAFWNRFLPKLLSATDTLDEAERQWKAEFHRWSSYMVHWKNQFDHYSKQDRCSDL
# In short: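 Cells (SH-SY5Y, 2,000 per well) are seeded and left overnight at 37 C. Compound is added for 30 min, then DTNB and acetylthiocholine for a further 90 min at 37 C before absorbance-based thiocholine detection.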
# [16] = target: Acetylcholinesterase (Homo sapiens) (UniProt P22303); assay: Acetylcholinesterase (AChE) small molecule antagonists: enzyme-based qHTS assay (AID 1347397; calls by dose curve; further: nearly all actives have a fitted effect of over 55% in size); conditions: Potency: AChE enzyme activity inhibition; series mostly up to 115 µM
# In short: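 Recombinant human AChE, dispensed at 50 mU/mL, was preincubated with Tox21 10K compounds or DMSO vehicle for 30 min at room temperature. DTNB plus acetylthiocholine was then added, and thiocholine was measured colorimetrically after a further 10 min.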
# [17] = qHTS assay to identify small molecule antagonists of the TGF-beta/Smad signaling pathway - cell viability counter screen (AID 1346824); conditions: SBE-bla HEK293T viability, CellTiter-Glo luminescence; series mostly up to 76.8 µM; further: nearly all actives have a fitted effect of over 50% in size; further: potency means the concentration at half of the fitted maximal effect
# In short: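 SBE-bla HEK 293T cells were plated overnight at 37 C, then given compounds in DMSO plus TGF-beta1 (added as 0.25 ng/mL solution) for 5 hr. After the bla read, CellTiter-Glo was added to the same wells and luminescence read after 30 min at room temperature.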
# [18] = target: Nuclear receptor subfamily 1 group I member 2 (Rattus norvegicus) (UniProt Q9R1A7); assay: Rat pregnane X receptor (rPXR) activation by small molecules, qHTS assay (AID 1346983); conditions: rPXR luciferase reporter cells, One-Glo luminescence, 24 h; max activation: active compounds read high; further: nearly all actives have a fitted effect of over 20% in size
# Chain of Nuclear receptor subfamily 1 group I member 2 (Rattus norvegicus) (Q9R1A7 whole entry, looked up): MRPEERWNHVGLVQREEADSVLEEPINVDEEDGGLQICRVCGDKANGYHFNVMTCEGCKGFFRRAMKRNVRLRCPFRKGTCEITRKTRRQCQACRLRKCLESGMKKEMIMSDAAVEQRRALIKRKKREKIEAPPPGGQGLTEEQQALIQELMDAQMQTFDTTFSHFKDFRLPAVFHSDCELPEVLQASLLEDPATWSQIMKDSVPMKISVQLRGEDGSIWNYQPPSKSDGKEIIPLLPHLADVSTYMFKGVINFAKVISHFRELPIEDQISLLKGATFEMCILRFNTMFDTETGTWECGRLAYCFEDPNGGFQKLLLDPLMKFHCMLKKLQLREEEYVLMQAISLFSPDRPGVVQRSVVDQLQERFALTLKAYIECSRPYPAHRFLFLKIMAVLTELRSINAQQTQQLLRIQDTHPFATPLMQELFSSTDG
# In short: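 Cell-based rPXR luciferase reporter assay, 2,000 cells per well, rested 5hr at 37 C before compound addition in DMSO, then 24 hr at 37 C. One-Glo reagent was added and luminescence read after 30 min at room temperature.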
# [19] = target: Nuclear receptor subfamily 1 group I member 2 (Homo sapiens) (UniProt O75469); assay: CYP3A4 induction through human pregnane X receptor (PXR) by small molecules, qHTS assay (AID 1346984); conditions: DPX-2 HepG2 PXR, CYP3A4-luciferin luminescence, 24 h; series mostly up to 46.1 µM; further: nearly all actives have a fitted effect of over 40% in size
# In short: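 qHTS, concentration-response format: HepG2 DPX-2 line, PXR/CYP3A4-luc. Exposure 24 h, 37C. Substrate Luciferin-IPA 3uM final, 3 h. Detection One-Glo, 30 min RT.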
# [20] = target: Nuclear receptor subfamily 1 group I member 2 (Homo sapiens) (UniProt O75469); assay: Human pregnane X receptor (PXR) activation by small molecules, qHTS assay (AID 1346985); conditions: DPX-2 HepG2 CYP3A4-luciferase, 24 h; series mostly up to 38.3 µM; further: nearly all actives have a fitted effect of over 40% in size
# In short: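 DPX-2 cells (HepG2 co-transfected with a PXR response element and a CYP3A4-promoter luciferase construct) were seeded at 2,000 per well, rested 5 hr at 37C, then exposed to DMSO-dissolved compounds for 24 hr. Activation was read as luciferase luminescence.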
Compound,Potency [1],Potency [2],Potency [3],Potency [4],Potency [5],outcome [6],Potency [7],Potency [8],Potency [9],Potency [10],Potency [11],Potency [12],Potency [13],Potency [14],Potency [15],Potency [16],Potency [17],max activation [18] [%],Potency [19],Potency [20]
CCOC(=O)Cc1ccccc1,inactive,inactive,inactive,inactive,inactive,inactive,inactive,inactive,inactive,inactive,inactive,inactive,inactive,inactive,inactive,inactive,,,,
CC(=O)[O-].CC(=O)[O-].CC(=O)[O-].[Cr+3],inactive,inactive,inactive,inactive,inactive,inactive,,,inactive,inactive,,inactive,inactive,,,,inactive,,,
O=[N+]([O-])c1ccc(Cl)c(Cl)c1Cl,inactive,inactive,inactive,,inactive,inactive,inactive,inactive,inactive,inactive,inactive,inactive,inactive,inactive,inactive,inactive,inactive,,,
CC(C)C(Br)C(=O)NC(N)=O (stereo not given),inactive,inactive,inactive,,inactive,inactive,inactive,inactive,inactive,inactive,inactive,inactive,inactive,inactive,inactive,inactive,inactive,-0.856,inactive,inactive
CN/C(=N\[N+](=O)[O-])NCc1cnc(Cl)s1,inactive,inactive,inactive,inactive,inactive,inactive,,,inactive,inactive,inactive,inactive,inactive,inactive,inactive,inactive,inactive,,,
CSC(C)(C)/C=N/O,inactive,inactive,inactive,,inactive,inactive,inactive,inactive,inactive,inactive,inactive,inactive,inactive,inactive,inactive,inactive,inactive,,,
CC(=O)[O][Sn]([c]1ccccc1)([c]1ccccc1)[c]1ccccc1,inactive,48.6 nM (active),273 nM (active),433 nM (active),1740 nM (active),,2690 nM (active),4900 nM (active),306 nM (active),306 nM (active),154 nM (active),122 nM (active),2730 nM (active),243 nM (active),inactive,inactive,1950 nM (active),,,
CCCCc1ccccc1,inactive,inactive,inactive,inactive,inactive,inactive,,,inactive,inactive,inactive,inactive,inactive,inactive,,inactive,,,,
Cc1cc2c3c(c1)C(c1ccccc1)=N[C@@H](NC(=O)c1ccncc1)C(=O)N3CC2,inactive,inactive,inactive,inactive,inactive,inactive,inactive,inactive,inactive,inactive,inactive,inactive,inactive,13700 nM (active),,inactive,,,,
ClC1(Cl)C2(Cl)C3(Cl)C4(Cl)C(Cl)(Cl)C5(Cl)C3(Cl)C1(Cl)C5(Cl)C24Cl (stereo not given),inactive,inactive,inactive,,inactive,inactive,inactive,inactive,inactive,inactive,inactive,inactive,inactive,inactive,inactive,inactive,inactive,,,
CC(C)N(C(=O)SC/C(Cl)=C/Cl)C(C)C,inactive,inactive,inactive,inactive,inactive,inactive,,,inactive,inactive,inactive,,inactive,,inactive,inactive,inactive,,,
O=C(O)[C@H](O)[C@@H](O)C(=O)O,inactive,inactive,inactive,inactive,inactive,inactive,inactive,inactive,inactive,inactive,inactive,inactive,inactive,,inactive,inactive,,,,
CC(Cc1ccc(OCC(=O)O)cc1)NCC(O)c1csc(C(F)(F)F)n1 (stereo not given),inactive,inactive,inactive,,inactive,inactive,inactive,inactive,inactive,inactive,inactive,inactive,inactive,inactive,inactive,inactive,inactive,,,
CCCCON=O,inactive,inactive,inactive,inactive,inactive,inactive,inactive,inactive,inactive,inactive,inactive,inactive,inactive,inactive,inactive,inactive,,,,
CCCCN(CCCC)C(=S)[S-].CCCCN(CCCC)C(=S)[S-].[Ni+2],inactive,inactive,inactive,inactive,inactive,inactive,,,inactive,inactive,inactive,inactive,,inactive,inactive,inactive,,,,
COc1c2c(cc3c1OCO3)CCN(C)C2,inactive,inactive,inactive,,inactive,inactive,inactive,inactive,inactive,inactive,inactive,inactive,inactive,inactive,inactive,inactive,inactive,-1.49,inactive,inactive
